Results taken from the supplement of paper PMC12669032.

Tested on: Lactobacillus gasseri
Test: growth AUC relative to DMSO control (median of replicates) (fraction); higher = more growth (less inhibition), active = hit call of the paper
Settings: 20 µM; 24 h;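 active = AUC reduced over 20% with Padj below 0.05 in at least 2 of 3 replicates; inactive = otherwise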
Method in brief: (§1)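 In round-bottom 96-well plates sealed with pierced gas-permeable seals, gut bacterial monocultures in mGAM were grown anaerobically at 37 °C from OD600 0.05 with 20 µM compound (1% DMSO). OD600 readings were taken hourly for 24 h, and the minimum OD was set to 0. Area under the growth curve was then normalised to the plate median of solvent-only wells, or to row and column medians on the industrial chemical plate. The value given is the median of three biological replicates grown on separate days.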

Growth AUC, active:
C/C=C/C(=O)Oc1c(C(C)CCCCCC)cc([N+](=O)[O-])cc1[N+](=O)[O-] (mixture of isomers) 0.273

Growth AUC, inactive:
O=C(O)Cc1c(Cl)ccc(Cl)c1Cl 1.06
COc1cc(OC)c(Cl)cc1N 0.969
O=S(Cc1ccc(Cl)cc1)c1ccc(Cl)cc1 (stereo not drawn) 0.899
Cc1cc(C)c(C2=C(O)C3(CCCC3)OC2=O)c(C)c1 1.09
CN(C)C(=O)c1cccnc1S(N)(=O)=O 1.06
CCCN(CCOc1c(Cl)cc(Cl)cc1Cl)C(N)=O 0.946
Cc1nn(C)c(OCC(=O)c2ccccc2)c1C(=O)c1ccc(Cl)cc1Cl 1.02
CC(C)(C)Nc1nc(N)nc(Cl)n1 0.974
COC(=O)c1c(Cl)nn(C)c1S(=O)(=O)NC(=O)Nc1nc(OC)cc(OC)n1 0.882
[S] 0.959
CCCCCCCCc1c(CC)nc2ncnn2c1N 0.904
Cn1cc(C(=O)Nc2ccccc2-c2cc(F)c(F)c(F)c2)c(C(F)F)n1 0.995
CCCOc1nc2ccc(I)cc2c(=O)n1CCC 0.833
CNc1nc(NC(C)C)nc(SC)n1 1.18
CC(C)(C)[C@@H](O)[C@@H](Cc1ccc(Cl)cc1)n1cncn1 (mixture of isomers) 0.913
Cc1ccc2c(c1)[C@H](Nc1nc(N)nc(C(C)F)n1)[C@@H](C)C2 (stereo partly drawn) 0.982
CCN(CC)c1nc(C)cc(=O)[nH]1 0.998
Clc1ccc(C(c2ccccc2Cl)C(Cl)Cl)cc1 (stereo not drawn) 0.496
CSc1nc(NC2CC2)nc(NC(C)(C)C)n1 1.05
CCc1cccc(C)c1N(C(=O)C(=O)O)[C@@H](C)C(=O)O 0.853
CCNc1nc(NC(C)(C)C)[nH]c(=O)n1 0.899
CC(C)N(C(=O)C(=O)O)c1ccccc1 1.07
Cc1nn(C)c(F)c1C(=O)Nc1ccccc1C(C)CC(C)C (stereo not drawn) 1.03
CC(C)c1cc(Oc2ccccc2)cc(C(C)C)c1NC(=S)NC(C)(C)C 0.978
CCCCOCCOC(=O)COc1ccc(Cl)cc1Cl 0.88
CCOC(=O)C(C)Oc1ccc(Oc2nc3ccc(Cl)cc3o2)cc1 (racemic) 0.91
c1ccc2c(c1)Cc1ccccc1-2 1.05
CC(C)(C)C(O)/C(=C\c1ccc(Cl)cc1)n1cncn1 (stereo not drawn) 0.943
Oc1ccccc1 1.08
Cc1c(Br)c2ccc(F)cc2n1S(=O)(=O)c1ncn(S(=O)(=O)N(C)C)n1 1.04
NC(Cn1cncn1)C(=O)O (stereo not drawn) 0.999
CCCCC(CC)COC(=O)COc1ccc(Cl)cc1C (stereo not drawn) 0.828
c1ccc(CNc2ncnc3nc[nH]c23)cc1 0.956
CON=C(Cc1cccnc1)c1ccc(Cl)cc1Cl 1.03
COC(=O)Cc1cccc2ccccc12 0.924
CC1(C)C(=O)Oc2ccc(OS(C)(=O)=O)cc21 0.983
CN(C)c1ccc(N=NS(=O)(=O)[O-])cc1.[Na+] 0.967
CCOC(=O)Cn1c(=O)sc2cccc(Cl)c21 1.04

Tested on: Lactobacillus paracasei
Test: as above
Settings: 20 µM; 24 h
Method in brief: as §1

Growth AUC, inactive:
O=C(O)Cc1c(Cl)ccc(Cl)c1Cl 1.03
COc1cc(OC)c(Cl)cc1N 1.04
O=S(Cc1ccc(Cl)cc1)c1ccc(Cl)cc1 (stereo not drawn) 1.24
Cc1cc(C)c(C2=C(O)C3(CCCC3)OC2=O)c(C)c1 1.02
CN(C)C(=O)c1cccnc1S(N)(=O)=O 1.04
CCCN(CCOc1c(Cl)cc(Cl)cc1Cl)C(N)=O 0.851
Cc1nn(C)c(OCC(=O)c2ccccc2)c1C(=O)c1ccc(Cl)cc1Cl 0.991
CC(C)(C)Nc1nc(N)nc(Cl)n1 0.987
COC(=O)c1c(Cl)nn(C)c1S(=O)(=O)NC(=O)Nc1nc(OC)cc(OC)n1 1.03
[S] 1.01
CCCCCCCCc1c(CC)nc2ncnn2c1N 0.931
Cn1cc(C(=O)Nc2ccccc2-c2cc(F)c(F)c(F)c2)c(C(F)F)n1 0.943
CCCOc1nc2ccc(I)cc2c(=O)n1CCC 0.976
CNc1nc(NC(C)C)nc(SC)n1 1.05
CC(C)(C)[C@@H](O)[C@@H](Cc1ccc(Cl)cc1)n1cncn1 (mixture of isomers) 0.954
Cc1ccc2c(c1)[C@H](Nc1nc(N)nc(C(C)F)n1)[C@@H](C)C2 (stereo partly drawn) 0.986
CCN(CC)c1nc(C)cc(=O)[nH]1 0.989
Clc1ccc(C(c2ccccc2Cl)C(Cl)Cl)cc1 (stereo not drawn) 1.04
CSc1nc(NC2CC2)nc(NC(C)(C)C)n1 0.987
CCc1cccc(C)c1N(C(=O)C(=O)O)[C@@H](C)C(=O)O 1.01
CCNc1nc(NC(C)(C)C)[nH]c(=O)n1 1.04
CC(C)N(C(=O)C(=O)O)c1ccccc1 1.02
Cc1nn(C)c(F)c1C(=O)Nc1ccccc1C(C)CC(C)C (stereo not drawn) 0.97
CC(C)c1cc(Oc2ccccc2)cc(C(C)C)c1NC(=S)NC(C)(C)C 1.03
CCCCOCCOC(=O)COc1ccc(Cl)cc1Cl 0.962
CCOC(=O)C(C)Oc1ccc(Oc2nc3ccc(Cl)cc3o2)cc1 (racemic) 0.97
c1ccc2c(c1)Cc1ccccc1-2 1.05
CC(C)(C)C(O)/C(=C\c1ccc(Cl)cc1)n1cncn1 (stereo not drawn) 1.05
Oc1ccccc1 1.04
Cc1c(Br)c2ccc(F)cc2n1S(=O)(=O)c1ncn(S(=O)(=O)N(C)C)n1 0.981
NC(Cn1cncn1)C(=O)O (stereo not drawn) 0.977
CCCCC(CC)COC(=O)COc1ccc(Cl)cc1C (stereo not drawn) 0.962
c1ccc(CNc2ncnc3nc[nH]c23)cc1 1.03
CON=C(Cc1cccnc1)c1ccc(Cl)cc1Cl 1.18
COC(=O)Cc1cccc2ccccc12 0.974
CC1(C)C(=O)Oc2ccc(OS(C)(=O)=O)cc21 0.965
CN(C)c1ccc(N=NS(=O)(=O)[O-])cc1.[Na+] 1.02
CCOC(=O)Cn1c(=O)sc2cccc(Cl)c21 0.993

Growth AUC, active:
C/C=C/C(=O)Oc1c(C(C)CCCCCC)cc([N+](=O)[O-])cc1[N+](=O)[O-] (mixture of isomers) 0.41
